Assay results published in PubChem BioAssay AID1159580 (chemical genetic matrix, 2015).
Among all 5,500 compounds or so, about 2,000 (36%) were called active. Not shown: some 18% with an inconclusive outcome. Rule as the data show it: active = normalized growth mostly below about 0.91 (no sharp cut-off); inconclusive = no clear call, values can overlap the other calls; inactive = mostly above about 0.92. The list shows a part of the results.

Assay: chemical genetic growth profiling, strain panel (AID 1159580);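 also: tested at 20 µM; growth read once vehicle control cultures reached saturation at 30 °C; 1 = growth at the plate median or of vehicle wells; lower values mean less growth of the strain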
Details: S. cerevisiae deletion strains, growth OD

Measured: normalized growth

Cc1cn([C@H]2C=C[C@@H](CO)O2)c(=O)[nH]c1=O
inactive: locus YAL040C, strain CLN3, stronger effect = lower value 0.999 | locus YCL061C, strain MRC1 (second series), stronger effect = lower value 1.01 | locus YDR363W, strain ESC2, stronger effect = lower value 0.976 | locus YER002W, strain NOP16, stronger effect = lower value 1 | locus YGR078C, strain PAC10, stronger effect = lower value 1.02 | locus YMR263W, strain SAP30, stronger effect = lower value 0.998 | locus YMR307W, strain GAS1, stronger effect = lower value 0.994 | locus YNL175C, strain NOP13, stronger effect = lower value 0.993 | locus YNL197C, strain WHI3, stronger effect = lower value 0.995 | locus YNL224C, strain SQS1, stronger effect = lower value 1 | locus YNL322C, strain KRE1, stronger effect = lower value 0.994 | locus YOR083W, strain WHI5 (second series), stronger effect = lower value 1.06 | locus YPL055C, strain LGE1, stronger effect = lower value 0.974 | locus YPL241C, strain CIN2, stronger effect = lower value 1
